The results in this text go back to PubChem BioAssay (NCATS).

Inconclusive results are not listed. The source made the active and inactive calls. Calls follow the shape of the dose curve; as a rule, active = well fitted inhibition curve with a large enough effect; inconclusive = small, poorly fitted or top-dose-only effect; inactive = flat fitted curve, though single readings scatter.

Calcium and integrin-binding protein 1 (Homo sapiens), sequence (Q99828 whole entry, looked up): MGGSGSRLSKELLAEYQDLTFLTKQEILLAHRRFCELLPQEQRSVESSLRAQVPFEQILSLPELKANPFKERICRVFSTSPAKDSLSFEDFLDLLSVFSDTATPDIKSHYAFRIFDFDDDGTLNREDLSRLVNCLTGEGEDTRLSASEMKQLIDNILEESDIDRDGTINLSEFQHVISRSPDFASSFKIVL

In this assay the target is Calcium and integrin-binding protein 1 (Homo sapiens) (UniProt Q99828). Nature of the assay: Primary qHTS for Identification of Calcium Integrin Binding Protein 1 (CIB1) Competitor (AID 1508620). Also: top concentration of the series differs between compounds. The settings on record: CIB1-GST / FITC-alphaIIb peptide fluorescence polarization; series mostly up to 57.7 µM. In outline:
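Fluorescence polarization competition: GST-tagged CIB1 (1 uM final) preincubated with compound 15 min at room temperature, then FITC-labelled alphaIIb peptide (100 nM final) added. After 15 min at room temperature, polarization read at Ex 480/Em 540.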
Turning to `S=C(NCc1ccc2c(c1)OCO2)N1CCN(c2ncnc3c2oc2ccccc23)CC1`, the result was inactive.

Regarding `OC[C@H](Cc1ccccc1)Nc1nc(Oc2ccc3c(c2)CCC3)nc2c1ncn2Cc1ccc(-c2ccccc2)cc1`, the result was inactive.

As for `c1ccc(-c2nn3c(c2-c2ccnc4cc(OCCN5CCOCC5)ccc24)CCC3)nc1`, the result was inactive.

As to `CCN(c1ccccc1)c1cc(NC)[n+](C)c(C)n1`, the result was inactive.

On to `Cc1n[nH]c(C)c1Cc1sc2c(c1C(=O)N1C[C@H](O)CO1)c(=O)n(C)c(=O)n2CC(C)C`, for which the result was inactive.

In the case of `CN(C)c1ccc(C2Nc3ccc4ccccc4c3C3=C2C(=O)CC(C)(C)C3)cc1Br` (stereo not given), the result was inactive.

As to `O=C(Nc1ccc(F)c(C(F)(F)F)c1)Nc1nnc(-c2ccncc2)s1`, the outcome was inactive.

As to `NC(=O)C1CCCc2c1[nH]c1ccc(Cl)cc21` (stereo not given), the result was inactive.

On to `Nc1nc2[nH]cc(CCc3ccc(C(=O)N[C@@H](CCC(=O)O)C(=O)O)cc3)c2c(=O)[nH]1`, for which the outcome was inactive.

On to `Cc1cnc(Nc2ccc(OCCN3CCCC3)cc2)nc1Nc1cccc(S(=O)(=O)NC(C)(C)C)c1`, for which the result was inactive.

Take `CC[C@H](Nc1ncnc2nc[nH]c12)c1nc2cccc(F)c2c(=O)n1-c1ccccc1`: the result was inactive.

Consider `Cc1cc(SCc2sc(-c3ccc(C(F)(F)F)cc3)nc2C)ccc1OCC(=O)O`, for which the result was inactive.

For `CN(C)c1ccc(Nc2nc(N)n(C(=O)c3c(F)cccc3F)n2)cc1`, the outcome was inactive.

As to `CC1(C)CNc2cc(NC(=O)c3cccnc3NCc3ccncc3)ccc21`, the result was inactive.

With `NC(=O)c1ccc(-c2nc(-c3ccc4c(c3)OCCO4)c(-c3ccccn3)[nH]2)cc1`, the result was inactive.

As to `Cc1cc([C@@H](C)Nc2ccccc2C(=O)O)c2nc(N3CCOCC3)cc(=O)n2c1`, the outcome was inactive.

Take `O=C(C1CC1)N1CC[C@@H](Cn2c(-c3ccc(-c4ccc5occc5c4)cc3)nc3cnccc32)C1`: the result was inactive.

As to `Cc1ccnc(NS(=O)(=O)c2ccc(NC(=O)Nc3ccc(S(=O)(=O)Nc4nccc(C)n4)cc3)cc2)n1`, the outcome was inactive.

For the compound `N#Cc1ccc(C(c2ccc(C#N)cc2)n2cncn2)cc1`, the result was inactive.

Take `CS(=O)(=O)c1ccc(C(=O)Nc2ccc(Cl)c(-c3ccccn3)c2)c(Cl)c1`: the result was inactive.

On to `Cc1cc2c(F)c(Oc3ncnn4cc(OC[C@@H](C)O)c(C)c34)ccc2[nH]1`, for which the outcome was inactive.

Take `OCCn1cc(-c2cnc3nnn(Cc4ccc5ncccc5c4)c3n2)cn1`: the result was inactive.

Consider `CC(C)(N)C(=O)N[C@H](COCc1ccccc1)C(=O)N1CCC2(CC1)CN(S(C)(=O)=O)c1ccccc12`, for which the outcome was inactive.

For `O=c1[nH]c(-c2ccc(C(F)(F)F)cc2)nc2c1CSCC2`, the result was inactive.

Turning to `C[C@@H]1CN(Cc2ccc(F)cc2)[C@@H](C)CN1C(=O)c1cc2c(C(=O)C(=O)N(C)C)cn(C)c2cc1Cl`, the outcome was inactive.

Turning to `CCN(CC)CCCC(C)Nc1nc(C)cc(Nc2ccc3nc(C)cc(N)c3c2)n1` (stereo not given), the outcome was inactive.

Turning to `Cc1cc(Nc2nc(N[C@@H](C)c3ncc(F)cn3)ncc2Cl)n[nH]1`, the result was inactive.

As to `CS(=O)(=O)Oc1ccc2c(NC(N)=O)c(C(=O)c3ccc(Cl)cc3Cl)oc2c1`, the result was inactive.

Take `O=C(O)[C@@H](c1ccc(OCc2ccc3ccccc3n2)cc1)C1CCCC1`: the result was inactive.

Regarding `N#CC[C@H](C1CCCC1)n1cc(-c2ncnc3[nH]ccc23)cn1`, the outcome was inactive.

With `CC(C)(C)OC(=O)CN(Cc1ccc(Cl)cc1)Cc1ccc([N+](=O)[O-])s1`, the result was inactive.

As for `NC(=O)c1ccc(I)c([N+](=O)[O-])c1`, the outcome was inactive.

Turning to `CNC(=O)c1ccc(N2C(=S)N(c3ccc(C#N)c(C(F)(F)F)c3)C(=O)C2(C)C)cc1F`, the outcome was inactive.

Take `CCCn1c(=O)c2[nH]c(C34CC5CC3C[C@@H](C5)C4)nc2n(CCC)c1=O`: the result was inactive.

Consider `COc1c(Cl)cc2c([nH]c3cnccc32)c1NC(=O)c1cccnc1C`, for which the outcome was inactive.
